Measurements from PubChem BioAssay (NCATS).

These compounds were tested against Glucocorticoid receptor (Homo sapiens) (UniProt P04150) (assay: GR-GFP Redistribution (AID 450)). Settings: U2OS GR-GFP nuclear translocation, laser cytometry, 2 h; series mostly up to 20.6 µM;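 active means compounds whose dose series gives a full or clear partial fitted curve of increased nuclear translocation; inconclusive means weak partial curve or effect only at the top dose; inactive means no dose-dependent translocation response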.
Glucocorticoid receptor (Homo sapiens), sequence (P04150 whole entry, looked up): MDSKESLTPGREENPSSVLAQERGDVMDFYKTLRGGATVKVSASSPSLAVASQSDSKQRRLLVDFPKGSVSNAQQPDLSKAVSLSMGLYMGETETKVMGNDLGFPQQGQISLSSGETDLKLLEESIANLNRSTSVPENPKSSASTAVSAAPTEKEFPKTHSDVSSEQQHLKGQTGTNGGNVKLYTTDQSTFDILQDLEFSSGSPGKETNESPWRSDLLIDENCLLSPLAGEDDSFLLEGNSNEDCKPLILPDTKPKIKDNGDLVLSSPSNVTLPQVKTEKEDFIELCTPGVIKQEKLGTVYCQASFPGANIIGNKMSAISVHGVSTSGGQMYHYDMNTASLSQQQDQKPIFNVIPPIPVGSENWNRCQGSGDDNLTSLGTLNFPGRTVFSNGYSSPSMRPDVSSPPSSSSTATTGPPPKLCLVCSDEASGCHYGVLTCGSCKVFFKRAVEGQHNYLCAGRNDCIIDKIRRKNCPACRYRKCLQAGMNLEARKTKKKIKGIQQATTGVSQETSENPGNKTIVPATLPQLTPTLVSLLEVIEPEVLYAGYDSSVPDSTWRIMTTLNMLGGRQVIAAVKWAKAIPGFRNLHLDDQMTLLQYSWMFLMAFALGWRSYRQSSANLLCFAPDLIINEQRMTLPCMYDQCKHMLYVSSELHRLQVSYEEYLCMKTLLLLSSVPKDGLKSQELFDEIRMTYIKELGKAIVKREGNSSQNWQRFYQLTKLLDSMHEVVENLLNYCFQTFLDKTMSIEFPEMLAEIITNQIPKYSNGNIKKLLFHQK
Potency means the concentration at half of the fitted maximal effect.

Potency, inactive:
O=C1CC(c2ccccc2)n2nc(N3C(=O)c4ccccc4C3=O)nc2N1 (stereo not drawn) > 20.6 µM
Cc1ccc(C2/C(=C(/O)c3ccc(OC(C)C)cc3)C(=O)C(=O)N2CCN2CCOCC2)cc1 (stereo not drawn) > 20.6 µM
COC(=O)c1ccccc1N1C(=O)[C@@H]2C(c3ccc(Br)cc3)=NO[C@@H]2C1=O > 20.6 µM
CCCCOc1ccc(C(=O)Nc2ccc(N3CCN(C(C)=O)CC3)cc2)cc1 > 20.6 µM
CCOC(=O)CSc1nc(N(C)C)nc(N(C)C#N)n1 > 20.6 µM
CC(=O)c1c(C)c2c(n1CCN(C)C)CCCC2 > 20.6 µM
Oc1ccc(C=Nc2ccc3ncccc3c2)c(O)c1 > 20.6 µM
COC(=O)c1[nH]c(C)c(/C(O)=C2\C(=O)C(=O)N(CCN3CCOCC3)C2c2cccnc2)c1C (stereo not drawn) > 20.6 µM
CCOC(=O)c1cc2c(=O)n3cccc(C)c3nc2n(Cc2cccnc2)c1=N > 20.6 µM
Cn1ncc2nnn(-c3ccccc3)c(=O)c21 > 20.6 µM
CCCOc1ccc(N2C(=O)CC(N(Cc3ccc(S(N)(=O)=O)cc3)C(=O)CC)C2=O)cc1 (stereo not drawn) > 20.6 µM
CSc1nc2sc3c(c2c(=O)[nH]1)CCC(C)C3 (stereo not drawn) > 20.6 µM
Clc1ccccc1-c1nn2c(-c3ccccn3)nnc2s1 > 20.6 µM
O=C1c2ccccc2S(=O)(=O)N1CC(O)COc1ccc(Cl)cc1 (stereo not drawn) > 20.6 µM
Cc1ccc(-n2c(SCC(=O)NCc3ccco3)nc3nc4c(cc3c2=O)COC(C)(C)C4)cc1 > 20.6 µM
Clc1nc(-c2n[nH]nc2Cl)n[nH]1 > 20.6 µM
CCOC(=O)c1sc(-n2[nH]c(C)cc2=O)nc1C > 20.6 µM
O=C(NCc1ccccc1)/C(=N\O)c1ccccc1 > 20.6 µM
COc1cccc(/C(O)=C2/C(=O)C(=O)N(CCN(C)C)C2c2ccc(Br)cc2)c1 (stereo not drawn) > 20.6 µM
CN=C1c2c(-c3ccccc3)c3cc(OC)ccc3n2CCN1C > 20.6 µM
Cc1[nH]nc2cn[nH]c12 > 20.6 µM
Cc1[nH]nc2c1C(CCc1ccccc1)C(C#N)=C(N)O2 (stereo not drawn) > 20.6 µM
CC(=O)/C=C(\C)NCCNc1c(F)c(F)c(CO)c(F)c1F > 20.6 µM
